# Source: PubChem BioAssay (NCI)
# “And” between values parts separate entries of the source, which are not always exact repeats. Equal entries are not always repeated. This is part of a sample that, as a whole, favours compounds with a hit. Of some 79,000 tested, about 15% had one in any assay. Where a structure was tested more than once in an assay, its records may differ in their call. The source made the active and inactive calls. Rule as the data show it: active = growth inhibition above about 70%; inactive = the rest.
# Columns and labels:
# [1] = NCI Yeast Anticancer Drug Screen. Data for the rad50 strain (AID 155);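 also: 0% = growth of vehicle-only cultures of the same strain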; details: S. cerevisiae rad50 strain growth inhibition, stronger effect = higher value
# Outline: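 Relative growth inhibition (compound vs vehicle) was measured in yeast with a defined repair-gene alteration.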
# [2] = NCI Yeast Anticancer Drug Screen. Data for the mec2-1 strain (AID 157); details: S. cerevisiae mec2-1 strain, stronger effect = higher value
# Outline: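 Vehicle-treated cultures served as reference for growth inhibition of compound-exposed mec2-1 yeast.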
# [3] = NCI Yeast Anticancer Drug Screen. Data for the sgs1 mgt1 strain (AID 161);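 also: 0% = growth of cultures given vehicle only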; details: S. cerevisiae sgs1 mgt1 strain, stronger effect = higher value
# Outline: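 Genetically altered yeast, compound exposure, growth inhibition relative to vehicle.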
# [4] = NCI Yeast Anticancer Drug Screen. Data for the cln2 rad14 strain (AID 165);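 also: 0% = growth equal to vehicle treated cultures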; details: S. cerevisiae cln2 rad14 strain, stronger effect = higher value
# Outline: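 Each compound was tested on cln2 rad14 yeast. Inhibition of growth was calculated against vehicle-exposed controls.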
# [5] = NCI Yeast Anticancer Drug Screen. Data for the bub3 strain (AID 167); details: S. cerevisiae bub3 mutant strain, stronger effect = higher value
# Outline: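 Screening used yeast with an engineered genetic alteration affecting cell cycle control. Compound-exposed cultures were compared with vehicle cultures, and reduced growth was taken as inhibition.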
# [6] = NCI Yeast Anticancer Drug Screen. Data for the mlh1 rad18 strain (AID 175); details: S. cerevisiae mlh1 rad18 strain growth inhibition, stronger effect = higher value
# Outline: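 Vehicle-treated cultures served as the reference for growth inhibition in a yeast strain carrying DNA damage repair alterations exposed to each compound.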
# [7] = NCI Yeast Anticancer Drug Screen. Data for the wt2 strain (AID 169);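 also: 0% = growth of vehicle-treated yeast cultures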; details: S. cerevisiae wt2 strain growth inhibition, stronger effect = higher value
# Outline: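 Inhibition of yeast growth was determined after compound treatment, normalised to controls receiving only vehicle.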
# [8] = at 5.0 µM (retest, dose inferred, filed as 0.5)
# [9] = at 50.0 µM (retest, dose inferred, filed as 5.0)
smiles,measurement,setting,value
CCOc1ccc(NC(=O)/C(=C\c2ccc(C)cc2)C(C)=O)cc1,growth inhibition,[1]; [8],-17% (inactive)
same,growth inhibition,[1]; [9],-1% (inactive)
same,growth inhibition,[1]; at 50.0 µM,-32% (inactive) and 8.1% (inactive)
same,growth inhibition,[2]; [8],-2% (inactive)
same,growth inhibition,[2]; [9],-3% (inactive)
same,growth inhibition,[2]; at 50.0 µM,-2.3% (inactive) and -25.1% (inactive)
same,growth inhibition,[3]; [8],9% (inactive)
same,growth inhibition,[3]; [9],-4% (inactive)
same,growth inhibition,[3]; at 50.0 µM,2.9% (inactive) and 3.65% (inactive)
same,growth inhibition,[4]; [8],-6% (inactive)
same,growth inhibition,[4]; [9],5% (inactive)
same,growth inhibition,[4]; at 50.0 µM,-24.8% (inactive) and -8.15% (inactive)
same,growth inhibition,[5]; [8],-3% (inactive)
same,growth inhibition,[5]; [9],-5% (inactive)
same,growth inhibition,[5]; at 50.0 µM,-2.4% (inactive) and -19.2% (inactive)
same,growth inhibition,[6]; [8],-3% (inactive)
same,growth inhibition,[6]; [9],-5% (inactive)
same,growth inhibition,[6]; at 50.0 µM,6% (inactive) and 0.5% (inactive)
CSc1ccc(N2C(=O)CSC2=S)cc1Cl,growth inhibition,[1]; [8],27% (inactive)
same,growth inhibition,[1]; [9],74% (active)
same,growth inhibition,[1]; at 50.0 µM,97.5% (active)
same,growth inhibition,[2]; [8],27% (inactive)
same,growth inhibition,[2]; [9],40% (inactive)
same,growth inhibition,[2]; at 50.0 µM,94.3% (active)
same,growth inhibition,[3]; [8],16% (inactive)
same,growth inhibition,[3]; [9],79% (active)
same,growth inhibition,[3]; at 50.0 µM,95.2% (active)
same,growth inhibition,[4]; [8],-1% (inactive)
same,growth inhibition,[4]; [9],-4% (inactive)
same,growth inhibition,[4]; at 50.0 µM,29.1% (inactive)
same,growth inhibition,[5]; [8],37% (inactive)
same,growth inhibition,[5]; [9],82% (active)
same,growth inhibition,[5]; at 50.0 µM,92.4% (active)
same,growth inhibition,[6]; [8],31% (inactive)
same,growth inhibition,[6]; [9],94% (active)
same,growth inhibition,[6]; at 50.0 µM,97% (active)
Cc1c2ccccc2c(C=O)c2ccccc12,growth inhibition,[1]; [8],40% (inactive)
same,growth inhibition,[1]; [9],96% (active)
same,growth inhibition,[1]; at 50.0 µM,86.2% (active)
same,growth inhibition,[2]; [8],44% (inactive)
same,growth inhibition,[2]; [9],99% (active)
same,growth inhibition,[2]; at 50.0 µM,89% (active)
same,growth inhibition,[4]; [8],50% (inactive)
same,growth inhibition,[4]; [9],59% (inactive)
same,growth inhibition,[4]; at 50.0 µM,88.2% (active)
same,growth inhibition,[5]; [8],2% (inactive)
same,growth inhibition,[5]; [9],67% (inactive)
same,growth inhibition,[5]; at 50.0 µM,88.5% (active)
same,growth inhibition,[7]; at 1.2 µM,-11% (inactive)
same,growth inhibition,[7]; at 3.7 µM,-16% (inactive)
same,growth inhibition,[7]; at 11.0 µM,-4% (inactive)
same,growth inhibition,[7]; at 33.0 µM,23% (inactive)
same,growth inhibition,[7]; at 100.0 µM,93% (active)
same,growth inhibition,[6]; [8],40% (inactive)
same,growth inhibition,[6]; [9],99% (active)
same,growth inhibition,[6]; at 50.0 µM,87.4% (active)
CC1OC(OC2CC(O)(C(=O)CO)Cc3c(O)c4c(c(O)c32)C(=O)c2ccccc2C4=O)CC(N)C1O (stereo not given),growth inhibition,[1]; [8],87% (active)
same,growth inhibition,[1]; [9],96% (active)
same,growth inhibition,[1]; at 50.0 µM,87.8% (active)
same,growth inhibition,[2]; [8],62% (inactive)
same,growth inhibition,[2]; [9],95% (active)
same,growth inhibition,[2]; at 50.0 µM,91.1% (active)
same,growth inhibition,[4]; [8],57% (inactive)
same,growth inhibition,[4]; [9],95% (active)
same,growth inhibition,[4]; at 50.0 µM,87.3% (active)
same,growth inhibition,[5]; [8],56% (inactive)
same,growth inhibition,[5]; [9],96% (active)
same,growth inhibition,[5]; at 50.0 µM,89.1% (active)
same,growth inhibition,[6]; [8],77% (active)
same,growth inhibition,[6]; [9],94% (active)
O=C(O)c1ccc2c(c1)Cc1cc([N+](=O)[O-])ccc1-2,growth inhibition,[1]; [8],-3% (inactive)
same,growth inhibition,[1]; [9],88% (active)
same,growth inhibition,[1]; at 50.0 µM,70.1% (active)
same,growth inhibition,[2]; [8],-7% (inactive)
same,growth inhibition,[2]; [9],72% (active)
same,growth inhibition,[2]; at 50.0 µM,13.4% (inactive)
same,growth inhibition,[3]; [8],7% (inactive)
same,growth inhibition,[3]; [9],85% (active)
same,growth inhibition,[3]; at 50.0 µM,64% (inactive)
same,growth inhibition,[5]; [8],-10% (inactive)
same,growth inhibition,[5]; [9],0% (inactive)
same,growth inhibition,[5]; at 50.0 µM,14% (inactive)
same,growth inhibition,[6]; [8],4% (inactive)
same,growth inhibition,[6]; [9],82% (active)
same,growth inhibition,[6]; at 50.0 µM,73% (active)
N#CC(=C1C=CC(=NOC(=O)Nc2cccc3ccccc23)C=C1)c1ccccc1,growth inhibition,[1]; [8],44% (inactive)
same,growth inhibition,[1]; [9],99% (active)
same,growth inhibition,[1]; at 50.0 µM,97.8% (active)
same,growth inhibition,[2]; [8],35% (inactive)
same,growth inhibition,[2]; [9],99% (active)
same,growth inhibition,[2]; at 50.0 µM,97.7% (active)
same,growth inhibition,[4]; [8],10% (inactive)
same,growth inhibition,[4]; [9],99% (active)
same,growth inhibition,[4]; at 50.0 µM,97.7% (active)
same,growth inhibition,[5]; [8],62% (inactive)
same,growth inhibition,[5]; [9],99% (active)
same,growth inhibition,[5]; at 50.0 µM,98.3% (active)
same,growth inhibition,[6]; [8],30% (inactive)
same,growth inhibition,[6]; [9],99% (active)
same,growth inhibition,[6]; at 50.0 µM,97.5% (active)
Cc1[nH]c2ccccc2c1C1Cc2ccccc2N1 (stereo not given),growth inhibition,[1]; [8],14% (inactive) and 19% (inactive)
same,growth inhibition,[1]; [9],15% (inactive) and 76% (active)
same,growth inhibition,[1]; at 50.0 µM,37.1% (inactive) and 57.5% (inactive)
same,growth inhibition,[2]; [8],12% (inactive) and 24% (inactive)
same,growth inhibition,[2]; [9],14% (inactive) and 59% (inactive)
same,growth inhibition,[2]; at 50.0 µM,36.2% (inactive) and 78.5% (active)
same,growth inhibition,[3]; [8],16% (inactive) and 25% (inactive)
same,growth inhibition,[3]; [9],14% (inactive) and 79% (active)
same,growth inhibition,[3]; at 50.0 µM,46.3% (inactive) and 81.3% (active)
same,growth inhibition,[5]; [8],9% (inactive) and 15% (inactive)
same,growth inhibition,[5]; [9],-12% (inactive) and 76% (active)
same,growth inhibition,[5]; at 50.0 µM,30.6% (inactive) and 94.2% (active)
same,growth inhibition,[6]; [8],15% (inactive) and 20% (inactive)
same,growth inhibition,[6]; [9],37% (inactive) and 52% (inactive)
same,growth inhibition,[6]; at 50.0 µM,69.7% (inactive) and 96.2% (active)
OC(c1ccccc1)(c1ccccc1)c1ccccc1 (tested in a mixture with another compound),growth inhibition,[1]; [8],-5% (inactive)
same,growth inhibition,[1]; [9],94% (active)
same,growth inhibition,[1]; at 50.0 µM,10.7% (inactive) and 96.7% (active)
same,growth inhibition,[2]; [8],-7% (inactive)
same,growth inhibition,[2]; [9],91% (active)
same,growth inhibition,[2]; at 50.0 µM,2.55% (inactive) and 96.5% (active)
same,growth inhibition,[4]; [8],-12% (inactive)
same,growth inhibition,[4]; [9],94% (active)
same,growth inhibition,[4]; at 50.0 µM,-4.75% (inactive) and 95.2% (active)
same,growth inhibition,[5]; [8],-7% (inactive)
same,growth inhibition,[5]; [9],96% (active)
same,growth inhibition,[5]; at 50.0 µM,1.15% (inactive) and 95.4% (active)
same,growth inhibition,[6]; [8],-6% (inactive)
same,growth inhibition,[6]; [9],93% (active)
same,growth inhibition,[6]; at 50.0 µM,9.15% (inactive) and 94% (active)
